# Values joined by “and” are separate entries in the source; they are usually repeats but may differ in a detail not shown here. Equal entries are not always repeated. About 83,000 compounds went through this panel and 20% of them were active in at least one assay; those are over-represented in the sample as a whole.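 Values shown are percent growth following 48 h exposure of cells in 96-well plates to a single concentration of compound; below 10 was considered active.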 Active and inactive are the calls of the source.
# Experiments:
# Test in all cases: NCI-60 one-dose screen, 48 h (100 = growth as untreated, 0 = no growth, -100 = all killed)
# Conditions in all cases: 10 µM unless noted
# DU-145 prostate = test system: DU-145 prostate
# K-562 leukemia = test system: K-562 leukemia
# MDA-MB-231 breast = test system: MDA-MB-231 breast
# RXF 393 renal = test system: RXF 393 renal
# SF-268 CNS = test system: SF-268 CNS
# SF-539 CNS = test system: SF-539 CNS
# UACC-257 melanoma = test system: UACC-257 melanoma
# M14 melanoma = test system: M14 melanoma
# HCT-15 colon = test system: HCT-15 colon
# SNB-75 CNS = test system: SNB-75 CNS
# SNB-19 CNS = test system: SNB-19 CNS
# U251 CNS = test system: U251 CNS
# PC-3 prostate = test system: PC-3 prostate
# SK-MEL-5 melanoma = test system: SK-MEL-5 melanoma
# UACC-62 melanoma = test system: UACC-62 melanoma
# LOX IMVI melanoma = test system: LOX IMVI melanoma
# SK-MEL-28 melanoma = test system: SK-MEL-28 melanoma
# HT29 colon = test system: HT29 colon
# SF-295 CNS = test system: SF-295 CNS
# MALME-3M melanoma = test system: MALME-3M melanoma
structure (smiles),measurement,setting,value
O=C1NC(=O)C(CSc2ccccc2)(c2ccccc2)N1 (configuration not stated),growth,DU-145 prostate,123% (inactive)
same,growth,K-562 leukemia,104% (inactive)
same,growth,MDA-MB-231 breast,104% (inactive)
same,growth,RXF 393 renal,103% (inactive)
same,growth,SF-268 CNS,123% (inactive)
same,growth,SF-539 CNS,113% (inactive)
same,growth,UACC-257 melanoma,93.6% (inactive)
same,growth,M14 melanoma,105% (inactive)
same,growth,HCT-15 colon,119% (inactive)
same,growth,SNB-75 CNS,83.9% (inactive)
same,growth,SNB-19 CNS,113% (inactive)
same,growth,U251 CNS,96.7% (inactive)
same,growth,PC-3 prostate,88.9% (inactive)
same,growth,SK-MEL-5 melanoma,92.6% (inactive)
same,growth,UACC-62 melanoma,101% (inactive)
same,growth,LOX IMVI melanoma,89.6% (inactive)
same,growth,SK-MEL-28 melanoma,112% (inactive)
NC(=O)c1cc(Cl)ccc1NC(=O)COc1ccccc1,growth,DU-145 prostate,60.4% (inactive)
same,growth,K-562 leukemia,18.1% (inactive)
same,growth,MDA-MB-231 breast,77.4% (inactive)
same,growth,RXF 393 renal,55% (inactive)
same,growth,SF-268 CNS,66.2% (inactive)
same,growth,SF-539 CNS,18.2% (inactive)
same,growth,UACC-257 melanoma,84.4% (inactive)
same,growth,M14 melanoma,28.2% (inactive)
same,growth,HCT-15 colon,33.3% (inactive)
same,growth,HT29 colon,17.6% (inactive)
same,growth,SNB-75 CNS,36.5% (inactive)
same,growth,SNB-19 CNS,64.7% (inactive)
same,growth,U251 CNS,39.7% (inactive)
same,growth,PC-3 prostate,47.3% (inactive)
same,growth,UACC-62 melanoma,56.7% (inactive)
same,growth,LOX IMVI melanoma,59.4% (inactive)
same,growth,SK-MEL-28 melanoma,69.3% (inactive)
CCN1CCN(C(=S)SCC(=O)Nc2nc3ccc(OC)cc3s2)CC1,growth,DU-145 prostate,106% (inactive)
same,growth,K-562 leukemia,91.8% (inactive)
same,growth,MDA-MB-231 breast,98% (inactive)
same,growth,RXF 393 renal,92.5% (inactive)
same,growth,SF-268 CNS,92.5% (inactive)
same,growth,SF-295 CNS,121% (inactive)
same,growth,SF-539 CNS,109% (inactive)
same,growth,UACC-257 melanoma,117% (inactive)
same,growth,M14 melanoma,112% (inactive)
same,growth,HT29 colon,102% (inactive)
same,growth,SNB-75 CNS,94% (inactive)
same,growth,SNB-19 CNS,93.1% (inactive)
same,growth,U251 CNS,102% (inactive)
same,growth,PC-3 prostate,82.9% (inactive)
same,growth,SK-MEL-5 melanoma,94.6% (inactive)
same,growth,LOX IMVI melanoma,91.3% (inactive)
same,growth,SK-MEL-28 melanoma,106% (inactive)
CCOC(=O)CCCOc1cc(-c2ccccc2F)nc2cc3c(cc12)OCO3,growth,UACC-62 melanoma,31.5% [100 µM] (inactive) and -31.4% [100 µM] (active)
CC1(C)CC2(C)OC(=N)C1(C#N)C2(C#N)C#N (configuration not stated),growth,UACC-62 melanoma,-92.9% [100 µM] (active)
N#C[S-].[Au+].c1ccc(CN2[CH-]N(Cc3ccccc3)C(c3ccccc3)=C2c2ccccc2)cc1,growth,SF-295 CNS,-14.8% (active)
COc1cc2c(cc1-c1coc3cc(OCC=C(C)C)ccc3c1=O)OCO2,growth,UACC-62 melanoma,0.442% [100 µM] (active) and 1.53% [100 µM] (active)
O=[N+]([O-])c1cccc(-c2ncnc(-c3cccc([N+](=O)[O-])c3)n2)c1,growth,UACC-62 melanoma,53.2% [100 µM] (inactive) and 0.549% [100 µM] (active)
COc1cc2c(cc1O)Cc1c-2[n+](C)cc2cc(OC)c(OC)cc12,growth,UACC-62 melanoma,12.4% [100 µM] (inactive) and -100% [100 µM] (active)
N#Cc1sc2nc(/C=C3/C=CC=CC3=O)c(O)n2c1N,growth,UACC-62 melanoma,18.5% [100 µM] (inactive) and 7.16% [100 µM] (active)
Cc1cc[n+](CCc2ccccc2)cc1,growth,RXF 393 renal,108% (inactive)
same,growth,U251 CNS,97.2% (inactive)
same,growth,SK-MEL-5 melanoma,92.7% (inactive)
CC(=O)OCC1OC([S-])C(OC(C)=O)C(OC(C)=O)C1OC(C)=O.[Au+].c1ccc(CN2[CH-]N(Cc3ccccc3)C(c3ccccc3)=C2c2ccccc2)cc1,growth,SF-295 CNS,-11.3% [4.75 µM] (active)
C/C(Cl)=N/OC(=O)Nc1ccc(S(N)(=O)=O)c(C)c1,growth,UACC-62 melanoma,-93.6% [100 µM] (active) and -100% [100 µM] (active)
N#CC1C(=O)N(c2ccccc2)NC12OC(=O)c1ccncc12 (configuration not stated),growth,UACC-62 melanoma,69.2% [20 µM] (inactive) and 17.2% [20 µM] (inactive)
NC(=O)c1[nH]cnc1/N=N/SCC(N)C(=O)O (configuration not stated),growth,UACC-62 melanoma,6.63% [100 µM] (active) and 4.02% [100 µM] (active)
N#Cc1c(O)c2c(c(O)c1C#N)C(=O)c1ccccc1C2=O,growth,MALME-3M melanoma,-16.5% (active)
same,growth,MDA-MB-231 breast,2.69% (active)
same,growth,RXF 393 renal,92.3% (inactive)
same,growth,SF-268 CNS,32.6% (inactive)
same,growth,SF-295 CNS,59.6% (inactive)
same,growth,SF-539 CNS,46.9% (inactive)
same,growth,UACC-257 melanoma,28.4% (inactive)
same,growth,M14 melanoma,2.51% (active)
same,growth,HCT-15 colon,26.9% (inactive)
same,growth,HT29 colon,0.694% (active)
same,growth,SNB-75 CNS,145% (inactive)
same,growth,SNB-19 CNS,70.8% (inactive)
same,growth,U251 CNS,3.42% (active)
same,growth,PC-3 prostate,14.3% (inactive)
same,growth,SK-MEL-5 melanoma,-73.1% (active)
same,growth,UACC-62 melanoma,-17.3% (active)
same,growth,SK-MEL-28 melanoma,5.91% (active)
CC12NC(=C(C#N)C#N)C(C#N)=C3NC(N)=C(C#N)C(=C31)Oc1ccccc12 (configuration not stated),growth,UACC-62 melanoma,7.06% [100 µM] (active) and -61.2% [100 µM] (active)
N#Cc1c(=N)cc2c3ccccc3oc3c(C#N)c(N)[nH]c1c32,growth,UACC-62 melanoma,74.6% [100 µM] (inactive) and 13.9% [100 µM] (inactive)
O=C1c2cc(S(=O)(=O)O)ccc2C(=O)c2c1cccc2[N+](=O)[O-],growth,MALME-3M melanoma,111% (inactive)
same,growth,MDA-MB-231 breast,112% (inactive)
same,growth,RXF 393 renal,128% (inactive)
same,growth,SF-268 CNS,108% (inactive)
same,growth,SF-295 CNS,100% (inactive)
same,growth,SF-539 CNS,104% (inactive)
same,growth,UACC-257 melanoma,93% (inactive)
same,growth,M14 melanoma,95.2% (inactive)
same,growth,HCT-15 colon,110% (inactive)
same,growth,HT29 colon,104% (inactive)
same,growth,SNB-75 CNS,110% (inactive)
same,growth,U251 CNS,99.2% (inactive)
same,growth,SK-MEL-5 melanoma,114% (inactive)
same,growth,UACC-62 melanoma,110% (inactive)
same,growth,LOX IMVI melanoma,103% (inactive)
same,growth,SK-MEL-28 melanoma,121% (inactive)
C=C1C(=O)OC2C1CC(O)/C(C)=C\CCC1(C)OC21 (configuration not stated),growth,UACC-62 melanoma,68.9% [100 µM] (inactive) and -86% [100 µM] (active)
CC(=O)OCC1O[C@@H]([S-])C(OC(C)=O)[C@H](OC(C)=O)[C@@H]1OC(C)=O.[Au+].c1ccc(CN2[CH-]N(Cc3ccccc3)C(c3ccccc3)=C2c2ccccc2)cc1,growth,SF-295 CNS,31.1% (inactive)
N#CC12COC3(CCCCC3C1(C#N)C#N)OC2=N (configuration not stated),growth,UACC-62 melanoma,-38.9% [100 µM] (active)
CCOC(=O)CCC(NC(=O)c1ccc(OCc2nc3cc(C(F)(F)F)ccc3nc2-c2ccccc2)cc1)C(=O)OCC (configuration not stated),growth,UACC-62 melanoma,49.5% [100 µM] (inactive) and 4.13% [100 µM] (active)
C=CCCCCCCCCC(=O)[O-].C=CCCCCCCCCC(=O)[O-].[Zn+2],growth,MDA-MB-231 breast,106% (inactive)
same,growth,SNB-19 CNS,100% (inactive)
C[C@]12CC[C@@H]3c4cc(Br)c(O)c(Br)c4CC[C@H]3[C@@H]1CC(Br)C2=O (some centres not stated),growth,UACC-62 melanoma,-79.5% [100 µM] (active) and -97.9% [100 µM] (active)

# From PubChem BioAssay (NCI)
